Assay outcomes (PubChem BioAssay)
tim23-1 inh = growth inhibitors of tim23-1 mutant yeast. 1.3% of 330,000 active. S. cerevisiae tim23-1 growth, BacTiter-Glo luminescence, 24 h. inhibition, % at 20 µM;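 active = growth inhibition of the mutant yeast at or above 50%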;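 note: temperature-sensitive mutant grown at 25 °C; plate controls were DMSO-treated mutant yeast for no effect and medium wells lacking yeast for full effect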
PfHsp90 yeast 2 = reduces growth (ATP signal) of yeast expressing P. falciparum Hsp90 | inhibition, % at 9.4 µM | 0.32% of 310,000 active | S. cerevisiae expressing PfHsp90, BacTiter-Glo ATP, 48 h; yeast lacking PDR1 and PDR3 efflux regulators;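 active = every replicate shows inhibition above about 80%, whatever the replicate mean, limit read from the data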;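 note: 0% = DMSO neutral controls and 100% = 20 µM radicicol positive controls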
NALP3 yeast inh = NALP3 inhibition in yeast; Yeast reconstituted NLRP3/ASC/caspase-1, beta-gal luminescence, 24 h; inhibition, % at 10 µM; 0.39% of 330,000 active; AID 2825;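 active = inhibition of 50% or more; inactive = inhibition below 50%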;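 note: plate controls were induced DMSO wells for no effect and uninduced yeast grown without galactose for full effect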
TIM10 inh = growth inhibitors of TIM10 yeast strain; inhibition, % at 10 µM; 1.4% of 330,000 active; S. cerevisiae TIM10 strain growth, BacTiter-Glo luminescence, 24 h;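 active = inhibition of 40% or more at the single tested concentration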;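 note: wild-type TIM10 isogenic control strain grown at permissive 25 °C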
NALP1 yeast inh = inhibitors of NALP1 inflammasome in yeast; inhibition, % at 10 µM; AID 2071; S. cerevisiae NALP1/ASC/caspase-1 growth, X-gal OD620, 72 h; 0.61% of 280,000 active; in the data active = inhibition mostly above about 24%, no sharp cut-off; inactive = mostly below about 32%
tim10-1 inh = tim10-1 yeast growth inhibition | inhibition, % at 20 µM | 2.2% of 330,000 active | S. cerevisiae tim10-1 ts strain growth, BacTiter-Glo, 24 h | AID 463190;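 active = inhibition of at least 40%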;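 note: mutant grown at 25 °C; 0% = DMSO wells with yeast and 100% = wells holding no yeast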
tim10 confirm = TIM10 yeast growth inhibition, confirmed; AID 463215; S. cerevisiae tim10 strain growth, BacTiter-Glo luminescence, 24 h; 63% of 4,600 active; shares compounds with TIM10 inh; inhibition, % at 10 µM;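 active = inhibition of yeast growth at or above a set limit in either of two replicates at 10 µM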;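 note: this counterscreen used the strain with wild-type TIM10; 0% = yeast with DMSO and 100% = medium wells lacking yeast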
* hit, by the source's call. Hits are enriched below; roughly 4.2% of the tested compounds scored in any of these assays.

CC(c1ccco1)N(C(=O)c1ccccc1NS(=O)(=O)c1cc([N+](=O)[O-])ccc1Cl)c1ccccn1 (stereo not given) was read as tim23-1 inh 40, PfHsp90 yeast 2 -10, NALP3 yeast inh 15, TIM10 inh 45*, NALP1 yeast inh 25, tim10-1 inh 39 and tim10 confirm 34*.
For O=C1CCC(C(=O)OCC(=O)N2N=C3/C(=C/c4ccccc4)CCCC3C2c2ccccc2)N1 (stereo not given) the results were tim23-1 inh 29, NALP3 yeast inh 2, TIM10 inh 42*, NALP1 yeast inh 17, tim10-1 inh 18 and tim10 confirm 19.
Screening Fc1ccc(C(c2nnnn2C2CCCC2)N2CCc3ccccc32)cc1 (stereo not given) returned tim23-1 inh 26, NALP3 yeast inh -15, TIM10 inh 45*, NALP1 yeast inh 6, tim10-1 inh 30 and tim10 confirm 18.
CC(c1ccco1)N(C(=O)c1ccccc1NS(=O)(=O)c1ccc(Cl)cc1)c1ccccn1 (stereo not given) was read as tim23-1 inh 43, PfHsp90 yeast 2 -5, NALP3 yeast inh 24, TIM10 inh 45*, NALP1 yeast inh 42, tim10-1 inh 36 and tim10 confirm 41*.
Screening Cc1ccc[n+](CC(=O)Nc2cc(C(F)(F)F)ccc2Cl)c1 returned tim23-1 inh -16, PfHsp90 yeast 2 16, NALP3 yeast inh 3, TIM10 inh -10, NALP1 yeast inh 24 and tim10-1 inh 1.
For CC(=O)Cc1nsc(NC(=O)c2ccccc2Cl)n1 the results were tim23-1 inh 38, PfHsp90 yeast 2 30, NALP3 yeast inh 11, TIM10 inh 51*, NALP1 yeast inh 8, tim10-1 inh 23 and tim10 confirm -10.
`COc1ccccc1C(=O)NC1CC(C)(C)NC(C)(C)C1` gave tim23-1 inh 10, PfHsp90 yeast 2 8, NALP3 yeast inh 5, TIM10 inh 4, NALP1 yeast inh 12 and tim10-1 inh 1.
`Cc1cccc(Oc2coc3cc(OC(=O)c4cncc(Br)c4)ccc3c2=O)c1` gave tim23-1 inh 10, PfHsp90 yeast 2 8, NALP3 yeast inh 13, TIM10 inh 18, NALP1 yeast inh 38 and tim10-1 inh 8.
`Cc1cc(C)nc(N/N=C/c2ccccc2OCc2cccc(Br)c2)n1` gave tim23-1 inh 39, PfHsp90 yeast 2 -44, NALP3 yeast inh 30, TIM10 inh 48*, NALP1 yeast inh 33, tim10-1 inh 39 and tim10 confirm 1.
C[C@@H]1COC(=O)[C@@H](Cc2ccc(F)cc2)CC/C=C\C[C@@H](CC(=O)NCCO)C(=O)N1 was read as tim23-1 inh 12, PfHsp90 yeast 2 8, NALP3 yeast inh 4, TIM10 inh 4 and tim10-1 inh 8.
`O=C(Nc1ccncc1)c1cn(-c2ccccc2)nc1-c1cccs1` gave tim23-1 inh 17, NALP3 yeast inh 22, TIM10 inh 44*, NALP1 yeast inh 10, tim10-1 inh 34 and tim10 confirm 53*.
`Cc1cccc(C)c1NC(=S)NC(=O)c1ccc(Br)o1` gave tim23-1 inh 38, PfHsp90 yeast 2 -44, NALP3 yeast inh -17, TIM10 inh 42*, NALP1 yeast inh 10, tim10-1 inh 34 and tim10 confirm 43*.
C=CCN=Cc1sc2ccc(OCC)cc2c1O was read as tim23-1 inh 15, NALP3 yeast inh 18, TIM10 inh 24, NALP1 yeast inh 32 and tim10-1 inh 30.
`COc1ccc(CC(=O)NCC2CCCN(Cc3ccc(OC(F)(F)F)cc3)C2)cc1` (stereo not given) gave tim23-1 inh 8, PfHsp90 yeast 2 6, NALP3 yeast inh 33, TIM10 inh 98*, NALP1 yeast inh 0, tim10-1 inh -3 and tim10 confirm 11.
Screening CN(C)S(=O)(=O)c1cccc(NC(=O)Cc2ccc(-c3ccccc3)cc2)c1 returned tim23-1 inh 26, PfHsp90 yeast 2 -25, NALP3 yeast inh 3, TIM10 inh 14, NALP1 yeast inh 4 and tim10-1 inh 29.
Screening O=S(=O)(c1ccc2c(c1)OCCO2)N1CCN(Cc2ccccc2)CC1 returned tim23-1 inh 49, PfHsp90 yeast 2 -6, NALP3 yeast inh 17, TIM10 inh 43*, NALP1 yeast inh 16, tim10-1 inh 26 and tim10 confirm 30.
